Experimental data published in PubChem BioAssay (NCI).
This is part of a sample that, as a whole, favours compounds with a hit. Of some 79,000 tested, about 15% had one in any assay. Unmarked numbers belong to inactive results. Active and inactive are the calls of the source. Cut-off read from the data, not from the text of the source: active = growth inhibition above about 70%; inactive = the rest.

test: NCI Yeast Anticancer Drug Screen. Data for the sgs1 mgt1 strain (AID 161);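 note: 0% = growth of cultures given vehicle only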; conditions: S. cerevisiae sgs1 mgt1 strain, at 50.0 µM (retest, dose inferred, filed as 5.0), active compounds read high
Procedure, shortened: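 Growth of a repair-deficient yeast mutant was monitored after compound treatment and expressed as inhibition relative to vehicle-treated cultures.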

Compound	growth inhibition
Oc1c(Cl)cc(Cl)c2cccnc12	99% (active)
COc1ccc2c(c1)[n+]([O-])c(-c1ccccc1)c(N)[n+]2[O-]	97% (active)
O=c1cccccc1[O-].O=c1cccccc1[O-].O=c1cccccc1[O-].[Sm+3]	21%
CCCCCCCCCCCCCCCCNc1ccn(C2CC(OP(=O)(O)OCC3OC(n4cc(CC)c(=O)[nH]c4=O)CC3O)C(CO)O2)c(=O)n1 (stereo unspecified)	97% (active)
Nc1ccccc1OCC(O)CN1CCN(Cc2ccccc2)CC1 (stereo unspecified)	42%
O=S(=O)(O)c1ccc(O)c2cc(Nc3ccccc3)ccc12	-31%
CCOC(=O)/C(=C\c1ccc(-c2ccccc2)cc1)C(C)=O	92% (active)
O=C(C(Oc1ccc(Cl)cc1)Oc1ccc(Cl)cc1)N(O)c1ccccc1OCc1ccccc1	45%
CN(C)CC1CCC/C(=C\c2ccc(Cl)cc2)C1=O (stereo unspecified)	99% (active)
COc1ccc(/C=N/Nc2ccccc2)cc1	97% (active)
O=C1c2ccccc2-c2ccccc2C(=O)C1(Br)Br	-11%
CC(=O)Nc1ccc(C(=O)n2[nH]c(C)c(/C=C3\C(=O)C=Cc4ccccc43)c2=O)cc1	99% (active)
CC1OC2CC(=O)OC2C2=C1C(=O)c1c(O)cccc1C2=O (stereo unspecified)	99% (active)
CCOC(=O)C(CCSC)C(=O)OCC	-2%
C[CH2][Sn]([CH2]C)([O]C(=O)c1cccc(OC)c1)[O][Sn]([CH2]C)([CH2]C)[O]C(=O)c1cccc(OC)c1	76% (active)
O=C(Nc1ccccc1)Oc1c(Cl)c(Cl)c(Cl)c(Cl)c1Cl	99% (active)
